Screening results (PubChem)
GLS inh – qHTS for Inhibitors of Glutaminase (GLS); AID 624170, 2012; Potency, µM (doses to about 45.5 µM), actives largely listed as inhibitors; Glutaminase kidney isoform, mitochondrial (Homo sapiens), O94925; 410,000 tested, 0.21% active; GLS enzymatic activity, qHTS titration
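Coupled fluorescence readout: glutamate oxidase/HRP/Amplex Red detect glutamate formed by hKGA from L-glutamine (1 mM solution added). Buffer 45 mM KH2PO4 pH 8.2, 0.02% Tween-20; reads at t0 and 30 min RT.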
VDR inhibitor – Inhibitors of the vitamin D receptor (VDR): qHTS. AID 504847, 2011. Potency, µM, most hits filed as inhibitors. 400,000 tested, 0.93% active. VDR-SRC2-3 peptide fluorescence polarization, 2 h. Vitamin D3 receptor (Homo sapiens), P11473
Target sequence (P11473 whole entry, looked up): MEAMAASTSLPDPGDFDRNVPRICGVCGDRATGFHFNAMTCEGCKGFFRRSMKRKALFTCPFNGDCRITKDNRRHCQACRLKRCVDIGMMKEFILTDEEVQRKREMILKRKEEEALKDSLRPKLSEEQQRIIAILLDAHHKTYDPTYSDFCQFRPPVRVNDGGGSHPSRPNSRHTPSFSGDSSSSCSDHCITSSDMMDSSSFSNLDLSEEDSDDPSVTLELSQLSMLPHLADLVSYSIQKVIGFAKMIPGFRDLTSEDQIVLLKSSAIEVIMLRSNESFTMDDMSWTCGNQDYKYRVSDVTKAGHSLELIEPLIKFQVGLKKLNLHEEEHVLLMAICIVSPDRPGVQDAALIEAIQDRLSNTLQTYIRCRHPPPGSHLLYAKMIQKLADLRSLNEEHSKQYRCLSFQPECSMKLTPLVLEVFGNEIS
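After 23 nl compound addition and a short centrifugation, plates sat for 2 hours at ambient temperature; polarization of fluorescence then indicated loss of VDR binding to peptide SRC2-3.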
PI4K2A block – qHTS for small molecular inhibitors of PI4K2A; Phosphatidylinositol 4-kinase type 2-alpha (Homo sapiens), Q9BTU6; purified PI4K2A, ADP-Glo luminescence, 1 h; hits give low values; activity change, negative = inhibition, % at 76.9 µM; 420,000 tested, 0.13% active; AID 1346378, 2018; in the data active = activity change below about -50%; inconclusive = mostly about -30% to -49%
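ADP-Glo luminescence measured ADP generated by PI4K2A enzyme (4 ug/mL before mixing) with 1.2 mM PI substrate (pre-mix) and 300 microM ATP (pre-mix). Tris pH7.5 buffer with MgCl2, Triton X-100; 1 h reaction at ambient temperature.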
PLK1 PBD block – qHTS for Inhibitors of PLK1-PDB (polo-like kinase 1 - polo-box domain): Primary Screen. Serine/threonine-protein kinase PLK1 (Homo sapiens), P53350. Plk1 PBD binding of FITC phosphopeptide, fluorescence polarization. Potency, µM, most hits filed as inhibitors. 360,000 tested, 2.8% active; note: series mostly up to about 57 µM; nearly all actives have a fitted effect of over 65% in size
GCN5L2 inh-1 – qHTS Assay for Inhibitors of GCN5L2 | Histone acetyltransferase KAT2A (Homo sapiens), Q92830 | GCN5L2 HAT assay, ThioGlo1 CoA-SH fluorescence | Potency, µM (titrated, usually from 58.9 µM), hits mostly inhibitors | 390,000 tested, 0.21% active
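Enzyme at 20nM final was mixed with library compounds for 15 min at room temperature. Peptide H3(1-25) at 75uM, acetyl-CoA at 70uM and ThioGlo1 at 50uM were then added. Plates were read immediately and after 20 min (Ex340nm/Em540nm).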
GCN5L2 inh-2 – qHTS Assay for Inhibitors of GCN5L2: Hit confirmation; shares compounds with GCN5L2 inh-1; GCN5L2 HAT, ThioGlo1 CoA fluorescence, 20 min; Potency, µM, most hits filed as inhibitors; 140 tested, 70% active
USP1 UbRho – Inhibitors of USP1/UAF1: Hit Validation in Primary Assay; shares compounds with VDR inhibitor; Potency, µM (titrated, usually from 114 µM), actives largely listed as inhibitors; Ub-Rhodamine cleavage, fluorescence kinetic read; 50 tested, 50% active
VDR confirm – qHTS for Inhibitors of the vitamin D receptor (VDR): Hit Validation in Primary Screen; shares compounds with VDR inhibitor; VDR-coactivator inhibition assay, qHTS confirmation; Potency, µM, usual class: inhibitors; 840 tested, 89% active
VDR FP fluor – qHTS for Inhibitors of the vitamin D receptor (VDR): Hit Validation using a Fluorescein Assay | shares compounds with VDR inhibitor | VDR-coactivator binding, fluorescein fluorescence polarization | Potency, µM (top dose mostly 57.1 µM), actives largely listed as inhibitors | 840 tested, 48% active
VDR bla reporter – qHTS for Inhibitors of the vitamin D receptor (VDR): Hit Validation using a Beta-Lactamase Assay | 840 tested, 23% active | shares compounds with VDR inhibitor | Potency, µM (series often up to 46.1 µM), most hits filed as inhibitors | VDR beta-lactamase reporter cells, FRET ratio; cells co-treated with VDR agonist LG190178
VDR cytotox – qHTS for Inhibitors of the vitamin D receptor (VDR): Hit Validation using a Cytotoxicity Assay; shares compounds with VDR inhibitor; cytotoxicity counter-screen, cell viability, qHTS; Potency, µM (doses to about 48.3 µM), most hits filed as cytotoxic; 840 tested, 18% active; note: nearly all actives have a fitted effect of over 75% in size
TbPYK confirm – qHTS of Trypanosoma Brucei Inhibitors: Confirmatory Assay for Cherry-picked Compounds | recombinant TbPYK, Kinase-Glo ATP luminescence | shares compounds with PLK1 PBD block | 890 tested, 67% active | Potency, µM (series often up to 76.9 µM), hits mostly inhibitors; note: nearly all actives have a fitted effect of over 70% in size
TbPYK ADP-Glo – qHTS of Trypanosoma Brucei Inhibitors: Orthogonal Assay for Cherry-picked Compounds; recombinant TbPYK, ADP-Glo luminescence, 60 min; 890 tested, 62% active; Potency, µM (highest dose often 76.9 µM), hits mostly inhibitors; shares compounds with PLK1 PBD block; note: nearly all actives have a fitted effect of over 75% in size
Large screens that a line does not name were inactive (follow-up assays come after a bar, where shown). Only some compounds are listed: those with a hit (about 3.1% of all), similar ones and a draw of the others. Unless noted, calls come from the whole dose curve; as a rule, active = well fitted curve in the direction sought with a large enough effect; inconclusive = small, poorly fitted or top-dose-only effect, or another doubt; inactive = no such curve, though single readings can be large; an effect the other way counts as inactive or inconclusive.

CN(C)C(CSC(N)=O)CSC(N)=O	VDR inhibitor inconclusive (no result: GLS inh, PI4K2A block, PLK1 PBD block)
CC1O[C@@H](O[C@@H]2C(O)C[C@H](O[C@@H]3C(O)C[C@@H](OC4CC[C@@]5(C)C6CC[C@]7(C)C(C8=CC(=O)OC8)CC[C@@]7(O)C6CC[C@@H]5C4)OC3C)OC2C)CC(O)[C@H]1O (some centres undefined)	none (no result: GLS inh, PI4K2A block, PLK1 PBD block)
Cc1ncc2n1-c1ccc(Cl)cc1C(c1ccccc1F)=NC2O (centres undefined)	none (no result: GLS inh, PI4K2A block, PLK1 PBD block)
NCC(CC(=O)O)c1ccc(Cl)s1 (centres undefined)	none (no result: GLS inh, PI4K2A block, PLK1 PBD block)
O=c1oc(Cl)c(Cl)c2ccccc12	VDR inhibitor 25µM, PLK1 PBD block 0.34µM | USP1 UbRho 7.4µM | VDR confirm 5 | VDR FP fluor inconclusive | VDR bla reporter inconclusive | VDR cytotox 17µM
O=C1NC(=O)C(=Cc2ccc(-c3ccc(S(=O)(=O)N4CCOCC4)cc3)o2)C(=O)N1	VDR inhibitor 22µM, PLK1 PBD block 2.7µM | VDR confirm 19 | VDR FP fluor inconclusive | VDR bla reporter inactive | VDR cytotox inactive
O=C(Nc1ccc(Br)cc1C(=O)O)c1ccc2c(c1)C(=O)N(Cc1ccccc1)C2=O	VDR inhibitor inconclusive, PLK1 PBD block inconclusive
O=C1NC(=O)N(Cc2ccc(F)cc2)C(=O)/C1=C/c1cccs1	VDR inhibitor 50µM, PLK1 PBD block 0.75µM | VDR confirm 12 | VDR FP fluor inconclusive | VDR bla reporter inactive | VDR cytotox inactive
O=C1NC(=S)NC(=O)C1=Cc1ccc(OCC(=O)N2CCCC2)cc1	GLS inh inconclusive, VDR inhibitor 45µM, PLK1 PBD block 15µM | VDR confirm 13 | VDR FP fluor 14µM | VDR bla reporter inactive | VDR cytotox inactive
CC(C)(C#N)O[C@H]1OC(CO)C(O)C(O)C1O (some centres undefined)	none (no result: GLS inh, PI4K2A block, PLK1 PBD block)
O=C(O)CSCC(=O)N(Cc1ccccc1)c1nc(-c2ccccc2)c(-c2ccccc2)s1	VDR inhibitor inconclusive, PLK1 PBD block 30µM, GCN5L2 inh-1 11µM | GCN5L2 inh-2 23
CN1CC[C@@]2(c3cccc(O)c3)Cc3nc4ccccc4cc3C[C@H]2C1	none (no result: GLS inh, PI4K2A block, PLK1 PBD block)
O=Cc1cn(Cc2ccc(Br)cc2)c2ccccc12	none
C=CCN1C(=O)/C(=C\c2ccc(N3CCOCC3)o2)C(=O)NC1=S	none
CN1CCC(O)(c2cccs2)C(C(=O)c2cccs2)C1 (centres undefined)	VDR inhibitor inconclusive, PLK1 PBD block 27µM | VDR confirm 20 | VDR FP fluor 25µM | VDR bla reporter inconclusive | VDR cytotox inconclusive
O=[N+]([O-])/C=C/c1cn(Cc2ccc(Cl)cc2)c2ccccc12	VDR inhibitor 25µM | VDR confirm 11 | VDR FP fluor inconclusive | VDR bla reporter inconclusive | VDR cytotox inconclusive
CC1COC2=C1C(=O)C(=O)c1c2ccc2c1CCCC2(C)C (centres undefined)	VDR inhibitor 7.1µM, GCN5L2 inh-1 28µM (no result: GLS inh, PI4K2A block, PLK1 PBD block) | VDR confirm inconclusive | VDR FP fluor 14µM | VDR bla reporter inactive | VDR cytotox inactive
c1ccc(CN2CCC3(CCNCC3)CC2)cc1	VDR inhibitor inconclusive (no result: GLS inh, PI4K2A block, PLK1 PBD block)
O=C(O)CCC(=O)NCCC1=c2ccccc2=N/C1=C\c1c(O)n(Cc2ccc(F)cc2)c(=S)[nH]c1=O	GLS inh inconclusive, VDR inhibitor 20µM, PLK1 PBD block 1.2µM, GCN5L2 inh-1 18µM | GCN5L2 inh-2 5.1 | VDR confirm 6 | VDR FP fluor inconclusive | VDR bla reporter inactive | VDR cytotox inactive | TbPYK confirm 4.5µM | TbPYK ADP-Glo 14µM
O=S(=O)(/C(=C\c1ccc(C(F)(F)F)cc1)c1nc2ccccc2[nH]1)c1ccccc1	VDR inhibitor 14µM (no result: GCN5L2 inh-1) | VDR confirm 2.7 | VDR FP fluor inconclusive | VDR bla reporter 5.2µM | VDR cytotox inconclusive
C[C@H]1COC2=C1C(=O)C(=O)c1c2ccc2c1CCCC2(C)C	VDR inhibitor 11µM, PLK1 PBD block 27µM, GCN5L2 inh-1 inconclusive | VDR confirm 20 | VDR FP fluor 25µM | VDR bla reporter inactive | VDR cytotox inactive
Cc1ccccc1N1C(=O)NC(=O)/C(=C\c2cnn(-c3ccccc3)c2)C1=O	GLS inh inconclusive, VDR inhibitor 50µM, PLK1 PBD block 4.7µM | VDR confirm 11 | VDR FP fluor inconclusive | VDR bla reporter inactive | VDR cytotox inactive
COc1cc(N2CCOCC2)ccc1/C=C1\C(=O)NC(=O)N(Cc2cccs2)C1=O	PLK1 PBD block inconclusive
